The nature of assay [1]: NCI Yeast Anticancer Drug Screen. Data for the rad50 strain (AID 155).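 Further: 0% = growth of vehicle-only cultures of the same strain.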 The settings on record: S. cerevisiae rad50 strain growth inhibition; at 50.0 µM; hits give high values. In a few lines: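 Inhibition values express reduced yeast growth in compound-treated cultures relative to vehicle-treated controls.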
A short description of assay [2]: NCI Yeast Anticancer Drug Screen. Data for the mec2-1 strain (AID 157). The settings on record: S. cerevisiae mec2-1 strain, at 50.0 µM, hits give high values. Summed up: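 Mutant yeast (mec2-1) grown with compound; growth inhibition relative to vehicle control reported.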
Assay [3] can be described thus: NCI Yeast Anticancer Drug Screen. Data for the sgs1 mgt1 strain (AID 161).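 Further: 0% = growth of cultures given vehicle only.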 The settings on record: S. cerevisiae sgs1 mgt1 strain, at 50.0 µM, hits give high values. Summed up: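 Yeast cells carrying a defined DNA-repair defect were exposed to test compounds. Growth inhibition was measured relative to vehicle-treated controls.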
The nature of assay [4]: NCI Yeast Anticancer Drug Screen. Data for the bub3 strain (AID 167). The settings on record: S. cerevisiae bub3 mutant strain, at 50.0 µM, hits give high values. Summed up: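 Steps: expose the mutant yeast strain to compound; grow alongside vehicle-treated cultures; measure growth; express inhibition against the vehicle cultures.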
Assay [5] in a line: NCI Yeast Anticancer Drug Screen. Data for the mlh1 rad18 strain (AID 175). The settings on record: S. cerevisiae mlh1 rad18 strain growth inhibition; at 50.0 µM; hits give high values. Summed up: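 Genetically defined yeast (DNA repair-deficient) exposed to compounds; growth inhibition determined relative to vehicle.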
Assay [6] is described as follows: NCI Yeast Anticancer Drug Screen. Data for the cln2 rad14 strain (AID 165).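 Further: 0% = growth equal to vehicle treated cultures.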 The settings on record: S. cerevisiae cln2 rad14 strain, at 50.0 µM, hits give high values. Summed up: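 Readout is yeast growth inhibition versus vehicle-treated controls, using a strain with cln2 and rad14 alterations exposed to compound.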

The structures appear in SMILES notation. Compounds without any hit were thinned out: in the full panel of roughly 79,000, 15% have a hit. A number with no mark means an inactive call. The source made the active and inactive calls. No stated cut-off is given here; in the data, active means growth inhibition above about 70%; inactive means the rest.

On to `Cc1ccc(-c2nn[nH]n2)cc1[N+](=O)[O-]`, for which the growth inhibition was 5.65% in assay [1]; 8.6% in assay [2]; -0.65% in assay [3]; -21.9% in assay [4]; 16.1% in assay [5].
For the compound `CN(C)c1nc(=NCc2cccs2)ss1`, the growth inhibition in assay [1] is 71.2% (active); in assay [2] it was 46.3%; in assay [3] it was 77.5% (active); in assay [4], 60.5%; in assay [5] it was 65.7%.
The matching figures for `Cc1ccc(N=NN(C)C)cc1`: 2.55%, 3.65%, -9.55%, 1.55% and 33%.
As to `S=C1SCCCN1c1ccccc1`, the growth inhibition in assay [1] is -6.35%; in assay [2], -4.05%; in assay [3], -4.9%; in assay [4], -9.6%; in assay [5] it was -20%.
On the same counts, the results for `Clc1ncnc2c1cnn2-c1ccccc1` are -4.05%, -8.55%, 1.05%, -2.55% and -6.1%.
On the same counts, the results for `CC(C)OC(=O)NCc1cccs1` are -10.1%, -2.6%, 6.7%, 1.7% and -11.1%.
On the same counts, the results for `NCCC(=O)O` are 5.95%, 14.9%, -8.25%, -13.8% and 16.9%.
With `CC(=O)Nc1ccc(S(=O)(=O)/C(=C\c2ccc(Cl)o2)c2ccc([N+](=O)[O-])o2)cc1`, the growth inhibition in assay [1] is 90.1% (active); in assay [2], 56.8%; in assay [3], 92.9% (active); in assay [4] it was 61.4%; in assay [5], 92.7% (active).
On the same counts, the results for `CC(NNC(=S)N1CCCCCC1)c1cccc[n+]1[O-]` (stereo not given) are 97.4% (active), 8.3%, 96.5% (active), 14.3% and 33.6%.
Regarding `COc1ccc(/C=N/n2cnc3c(c2=O)SC(=C(C#N)C#N)N3c2ccccc2)cc1`, the growth inhibition in assay [1] is -5.4%; in assay [2], -35.5%; in assay [3], -15.6%; in assay [4] it was -19.5%; in assay [5], -41%.
The matching figures for `CC(=NC1CCCCC1)c1ccccc1O`: 24.4%, -11.1%, -3.35%, 13.6% and 16.8%.
For the compound `CSC(C(=O)O)c1cc(-c2c(Cl)cccc2Cl)no1` (stereo not given), the growth inhibition in assay [1] is -1.95%; in assay [2], 23.8%; in assay [3], 29%; in assay [4] it was 24.4%; in assay [5], 22.9%.
On the same counts, the results for `Cc1cccc(-c2cc3cccnc3nc2NN=O)c1C` are 64.8%, 68%, 75.7% (active), 67.1% and 76.5% (active).
On the same counts, the results for `CC(=O)c1cc([N+](=O)[O-])c(O)cc1O` are 36.1%, 2.25%, 18.1%, 25.9% and 41%.
On the same counts, the results for `Nc1nc(-c2ccccc2)c(N=Nc2cccc(Cl)c2)s1` are -10.7%, -4%, -11.4%, -2% and -10.8%.
On to `COc1cc2c(cc1OC)C1CCN3C(=O)CCC3[N+]1(C)CC2` (stereo not given), for which the growth inhibition in assay [1] was 46.6%; in assay [2], -1.05%; in assay [3] it was 28.9%; in assay [4], 3.2%; in assay [5], 8.7%.
As for `CN(C)C1CS(=O)(=O)OC2=C1CCSc1ccccc12` (stereo not given), the growth inhibition in assay [1] was 5.1%; in assay [2], 12.1%; in assay [3] it was 11.4%; in assay [4], -5.65%; in assay [5] it was 7.6%.
The matching figures for `CCN(CC)CCCN1CC(=O)N2CCCCN2C(=O)C1`: 28.8%, -3.6%, 13.4%, 3.05% and 8.9%.
With `Cc1[nH]c2c(O)ccc(O)c2c1C`, the growth inhibition in assay [1] was -1.05%; in assay [2], -9.45%; in assay [3], -9.15%; in assay [4] it was -8%; in assay [5] it was 4.9%.
On the same counts, the results for `NCCCCCC(N)=O` are 45%, 32.5%, 38.8%, 33.5% and 33.1%.
On to `CCOC(=O)CCC1(C(=O)OC)C(=O)CCCCCCCC1C(=O)OC` (stereo not given), for which the growth inhibition in assay [1] was -1.85%; in assay [2] it was -5.65%; in assay [3], 20.3%; in assay [4] it was 19.4%; in assay [5] it was 7.3%.
On the same counts, the results for `O=C1c2cc(CCl)sc2C(=O)c2ccsc21` are 88.9% (active), 89.3% (active), 89.5% (active), 87.6% (active) and 83.2% (active).
The matching figures for `CCCCCCCCCCCCC/C=C/CC(CC(=O)Nc1ccc(-n2c(=O)cc(C)n2C)cc1)C(=O)O` (stereo not given): 3.75%, -24.1%, 13.1%, 20.6% and 5.65%.
As to `CC1=CC(C)(C)Nc2ccccc21`, the growth inhibition in assay [1] is -0.25%; in assay [2], -5.6%; in assay [3] it was -8.95%; in assay [4] it was 6.95%; in assay [5], 8.45%.
On the same counts, the results for `O=C(Nc1cc(Br)c2cccc3c2c1CC3)c1ccccc1` are 6.35%, 10.9%, 1.45%, 14.3% and -0.95%.
The matching figures for `CC(C)(c1ccccc1)[Si](c1ccccc1)(c1ccccc1)c1ccccc1`: 30.1%, -7.05%, 9.95%, -6.85% and 0.65%.
The matching figures for `CCOC(C)C1C2CCCCC21` (stereo not given): 2.1%, 0.75%, 6.2%, 4.85% and 8.75%.
For the compound `O=C(Nc1ccccc1)OCc1cnc2ccccc2c1`, the growth inhibition in assay [1] was 6.05%; in assay [2], -22.6%; in assay [3] it was 9.2%; in assay [4], 3.05%; in assay [5], -2.8%.
As for `Cc1ccncc1C#N`, the growth inhibition is 5% in assay [1]; -2.25% in assay [2]; -0.9% in assay [3]; 0.3% in assay [4]; 3.95% in assay [5].
For the compound `C/C(=N/NC(=O)c1ccccc1)C(=O)c1ccccc1`, the growth inhibition in assay [1] was -4.4%; in assay [2], -12.2%; in assay [3] it was -2.65%; in assay [4], 6%; in assay [5], -0.15%.
For `COC(=O)/C=C1\C(=O)c2ccccc2-c2ccccc21`, the growth inhibition in assay [1] was 35.8%; in assay [2], 35.4%; in assay [3], 13.9%; in assay [4], 25.4%; in assay [5], 51.6%.
On the same counts, the results for `N#CCCC(=O)c1ccccc1` are -1.5%, -19.1%, -1.15%, 5.15% and 16.9%.
On the same counts, the results for `COc1ccc(N2C(=O)CC(c3cc(OC)c(OC)c(OC)c3)CC2=O)cc1` are -3.7%, -20.5%, 10.4%, 8.25% and -2.75%.
The matching figures for `O=C(O)c1ccc([N+](=O)[O-])cc1Cl`: -11.9%, -10%, -1.55%, -3.25% and -7.55%.
As to `N#Cc1ccccc1OCCCCOc1ccccc1C#N`, the growth inhibition in assay [1] was 8.7%; in assay [2], 14%; in assay [3], 15.2%; in assay [4], 18.7%; in assay [5], 16.1%.
As to `O=[N+]([O-])CC1CCCCC1`, the growth inhibition in assay [1] was -2.7%; in assay [2], -19.9%; in assay [3], 6.85%; in assay [4], -1.3%; in assay [5], 19.1%.
For `CCS(=O)(=O)c1ccc(NC(=O)OCc2ccccc2)cc1`, the growth inhibition is 12.1% in assay [1]; 23.4% in assay [2]; 22.4% in assay [3]; 25.5% in assay [4]; -2.4% in assay [5].
On the same counts, the results for `O=P1(c2ccccc2)c2ccccc2CCc2ccccc21` are 18%, 2.75%, 21.8%, 2.25% and 8.35%.
Turning to `CCC/C=N/NC(=O)CCCCCCCCCCCCCCCCC`, the growth inhibition was 7.35% in assay [1]; 7.95% in assay [2]; 16.9% in assay [3]; 7.7% in assay [4]; 14.3% in assay [5].
Consider `O=NN(Cc1ccccc1)c1ccc(OCc2ccccc2)c(NC(=O)CCC2OCCO2)c1`, for which the growth inhibition is 6.95% in assay [1]; 4.25% in assay [2]; 30.4% in assay [3]; 39.9% in assay [4]; 9.5% in assay [5].
For `CC(=O)OCC1OC(N=[N+]=[N-])C(OC(C)=O)C(OC(C)=O)C1OC1OC(COC(C)=O)C(OC(C)=O)C(OC(C)=O)C1OC(C)=O` (stereo not given), the growth inhibition in assay [1] is -19.1%; in assay [2] it was -29.9%; in assay [6] it was -0.35%; in assay [4] it was 5.55%; in assay [5] it was -17.1%.
On the same counts, the results for `O=C(O)C1CCCCC1C(=O)Nc1cccc2ccccc12` (stereo not given) are 6.65%, -2.8%, -7.95%, 24.4% and -39.5%.
As to `NC(=S)NNC(=O)c1ccccc1`, the growth inhibition is -16.7% in assay [1]; -10.6% in assay [2]; 9.65% in assay [6]; 6.75% in assay [4]; -2.55% in assay [5].
Regarding `O=c1oc2ccccc2c(O)c1C(c1cc(OCc2ccccc2)cc(OCc2ccccc2)c1)c1c(O)c2ccccc2oc1=O`, the growth inhibition was -12.1% in assay [1]; -2.85% in assay [2]; -19.4% in assay [6]; -11.7% in assay [4]; -16.6% in assay [5].
On the same counts, the results for `O=c1[nH]cc(C(F)(C(F)(F)F)C(F)(F)F)c(=O)[nH]1` are -21.9%, -18.9%, -4.25%, -25.3% and -36.8%.
With `[Cu+2].[Cu+2].c1ccc2c(c1)-c1nc-2nc2[n-]c(nc3nc(nc4[n-]c(n1)c1ccccc41)-c1ccccc1-3)c1cc3c4nc5nc(nc6[n-]c(nc7nc(nc([n-]4)c3cc21)-c1ccccc1-7)c1ccccc61)-c1ccccc1-5`, the growth inhibition in assay [1] is -1.75%; in assay [2] it was -9.45%; in assay [6], -40.3%; in assay [4] it was -11.1%; in assay [5], 11.3%.
On the same counts, the results for `COC1OC2COC(c3ccccc3)OC2C(N=[N+]=[N-])C1O` (stereo not given) are -0.1%, 4%, -31.2%, -7.45% and 2.2%.

The values above are taken from PubChem BioAssay (NCI).
